Data reported in the supplement of paper PMC7411054.
Where a name gives a salt, the structure may show the parent alone.

system: HepG2-CANX-COX4; assay: phenotypically active (imaging signature differs from DMSO and reproducible) at any of 0.3-9 uM (binary (1 = active, 0 = inactive)); higher = active; conditions: treatment time: 24 h
Summary of the method: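 Four wells per concentration (0.3, 1, 3 or 9 µM) were treated for 24 h in each of fifteen gene-edited reporter lines from A549, HepG2 and WPMY1 cells, then imaged live. After normalising live-cell features to solvent control wells, deviation was defined as ≥3 of 4 wells lying past the 95th percentile of control Euclidean distances. Reproducibility was defined as a median replicate Pearson correlation above the 95th percentile of non-replicates. Both had to hold for phenotypic activity.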

Phenotypically active, active:
Nc1nc(Cl)nc2c1ncn2[C@@H]1O[C@H](CO)[C@@H](O)[C@@H]1F [clofarabine] 1
Cc1nc(Nc2ncc(C(=O)Nc3c(C)cccc3Cl)s2)cc(N2CCN(CCO)CC2)n1 [dasatinib] 1
O=C(NCc1cccc(O)c1)Nc1nc(-c2ccncc2)cs1 [RKI 1447 dihydrochloride] 1
CC(C)n1nc(-c2cc3cc(O)ccc3[nH]2)c2c(N)ncnc21 1
COc1ccc(-c2ccc3ncc4c(c3c2)n(-c2ccc(N3CCNCC3)c(C(F)(F)F)c2)c(=O)n4C)cn1 1
CC(C)(C)c1cnc(CSc2cnc(NC(=O)C3CCNCC3)s2)o1 1
O=C(O)c1ccc(Nc2ncc3c(n2)-c2ccc(Cl)cc2C(c2c(F)cccc2F)=NC3)cc1 1
COc1ccc(S(=O)(=O)N(C(C)=O)c2ccccc2/C=C/c2cc[n+]([O-])cc2)cc1 1
CC(C)(C)Nc1nc(Nc2ccc(C(N)=O)cc2)cc(N)c1C#N 1
Nc1cccc(-c2cc3c(Oc4cccc(O)c4)ncnc3[nH]2)c1 1
c1ccc2c(c1)Cc1c(Nc3ccc4c(c3)OCCO4)n[nH]c1-2 1
Cc1c(NC(=O)OC[C@@H]2COCCN2)cn2ncnc(Nc3ccc4c(cnn4Cc4cccc(F)c4)c3)c12 1
CCC(=O)N1CCN(c2ccc(-n3c(=O)ccc4cnc5ccc(-c6cnc7ccccc7c6)cc5c43)cc2C(F)(F)F)CC1 [Torin 1] 1
COc1c(Nc2cc(C)[nH]n2)nc(Sc2ccc(S(=O)(=O)Cc3cccc([N+](=O)[O-])c3F)cc2F)nc1N1CCOCC1 [Centrinone] 1
COc1cc2c(NC3CCN(C(C)C)CC3)nc(N3CCC(F)(F)CC3)nc2cc1OCCCN1CCCC1 1
CC(=O)c1c(C)c2cnc(Nc3ccc(N4CCNCC4)cn3)nc2n(C2CCCC2)c1=O 1
CN1c2ccccc2C(=O)N2CCc3c([nH]c4ccccc34)[C@H]21 [Evodiamine] 1
CO[C@H]1C=CC=C(C)C(=O)NC2=CC(=O)C(NCCN(C)C)=C(C[C@@H](C)C[C@H](OC)[C@H](O)[C@@H](C)C=C(C)[C@@H]1OC(N)=O)C2=O [17-DMAG hydrochloride] 1
Cc1noc(C)c1-c1cc(O)cc(C(O)c2ccccc2)c1 (centres undefined) 1
O=C(Nc1ccc(-c2ccnc(Nc3ccc(N4CCOCC4)cc3)n2)cc1)[C@@H]1CCCN1 1
NC1(C(=O)N[C@@H](CCO)c2ccc(Cl)cc2)CCN(c2ncnc3[nH]ccc23)CC1 1
NC(=O)Nc1cc(-c2cccc(F)c2)sc1C(=O)N[C@H]1CCCNC1 [AZD 7762 hydrochloride] 1
COc1cc2nc(-c3cc(F)ccc3O)nc(N[C@@H]3CNC[C@H]3C(C)(C)O)c2cc1OC 1
Cc1c[nH]c2nccc(Oc3c(F)cc(Nc4cc(Cl)nc(N)n4)cc3F)c12 1
C[C@H]1[C@H]2CC[C@H]3[C@@H]4CC=C5C[C@@H](N(C)C)CC[C@]5(C)[C@H]4CC[C@]23CN1C [Conessine] 1
CON(C)C(=O)N1N=C(c2cc(F)ccc2F)S[C@@]1(CCCN)c1ccccc1 [ARRY 520 trifluoroacetate] 1
CC[C@H](CO)Nc1nc(NCc2ccc(-c3ccccn3)cc2)c2ncn(C(C)C)c2n1 1
Oc1cccc(-c2nc(N3CCOCC3)c3oc4ncccc4c3n2)c1 [PI 103 hydrochloride] 1
COc1cc(/C=C/c2ccc(OC)cc2OC)cc(OC)c1 1
COc1cc2c(cc1-c1c(C)noc1C)ncc1[nH]c(=O)n([C@H](C)c3ccccn3)c12 [I-BET 151 dihydrochloride] 1
COc1cccc(-c2cc(F)ccc2[C@H]2Cc3nc(N)nc(C)c3C(=O)N2)n1 1
COc1cc(C(=O)NC2CCN(C)CC2)c(F)cc1Nc1ncc2c(n1)N(C1CCCC1)CC(F)(F)C(=O)N2C [TAK 960 hydrochloride] 1
CC[C@]1(O)C[C@@H]2CN(CCc3c([nH]c4ccccc34)[C@@](C(=O)OC)(c3cc4c(cc3OC)N(C=O)[C@H]3[C@@](O)(C(=O)OC)[C@H](OC(C)=O)[C@]5(CC)C=CCN6CC[C@]43[C@@H]65)C2)C1 [vincristine] 1
OC[C@H]1O[C@@H](n2cnc3c(NCc4ccco4)ncnc32)[C@H](O)[C@@H]1O [Kinetin riboside] 1
N#Cc1c(C2CCNCC2)cc(-c2c(O)cccc2OCC2CC2)nc1N 1
C=CC(=O)Nc1cccc(Nc2nc(Nc3ccc(OCCOC)cc3)ncc2F)c1 1
COc1cc(N2CCC(N3CCN(C)CC3)CC2)ccc1Nc1ncnc(Nc2ccccc2S(=O)(=O)C(C)C)n1 1
Fc1ccccc1CNCc1ccc(-c2ccnc3[nH]ccc23)cc1 [OXA 06 dihydrochloride] 1
C[C@H]1COCCN1c1cc(C2(S(=O)(=O)C3CC3)CC2)nc(-c2ccc(NC(=S)NCCO)cc2)n1 1
